# Screens from PubChem.
# Eya2 phos inh – blocks the phosphatase activity of human Eya2 | recombinant Eya2, OMFP fluorescence dephosphorylation (OMFP is methylfluorescein phosphate) | Potency, µM (doses to about 76.9 µM), for the others: at the highest dose activity, negative = inhibition, most hits filed as inhibitors | hit rate 0.006% among 330,000 | AID 488837
#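 Eya2 protein (added as 0.2 uM solution) was preincubated with compound for 10 min at ambient temperature in 50 mM HEPES pH 7.5, 50 mM NaCl, 5 uM MgCl2, 0.05% BSA, 1 mM DTT. OMFP (added at 50 uM) then reacted 10 min; fluorescence read at 485/525 nm.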
# RGS4 inh – blocks human RGS4-accelerated GTP hydrolysis. P49798. Transcreener GDP fluorescence polarization, RGS4-accelerated GTP hydrolysis. Potency, µM (series often up to 114 µM), for the others: at the highest dose activity change, negative = inhibition, actives largely listed as inhibitors. hit rate 0.039% among 390,000. AID 504845; note: nearly all actives have a fitted effect of over 75% in size
# Target sequence (P49798 whole entry, looked up): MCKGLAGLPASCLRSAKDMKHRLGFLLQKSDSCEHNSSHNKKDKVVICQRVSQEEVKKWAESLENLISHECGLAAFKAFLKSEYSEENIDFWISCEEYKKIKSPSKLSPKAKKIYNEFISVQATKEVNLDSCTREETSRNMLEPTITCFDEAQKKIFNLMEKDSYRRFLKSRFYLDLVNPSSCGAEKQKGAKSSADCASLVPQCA
#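 MLSMR compounds (23 nl, pin-transferred) preincubated 10 min at room temperature with a 500nM (2x) first reagent, then RGS4 at 900nM (2x) plus Transcreener GDP mix added; fluorescence polarization (620/688 nm) read before and after 90 min at 30 °C.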
# mIDH1 inhibitor – inhibitors of human mutant IDH1 R132H; O75874; IDH1-R132H enzyme, NADPH consumption, diaphorase/resazurin fluorescence; hit rate 0.093% among 390,000; Potency, µM (series often up to 76.6 µM), for inactives: at the top dose activity change, negative = inhibition, usual class: inhibitors; AID 602179; note: nearly all actives have a fitted effect of over 65% in size
# Target sequence (O75874 whole entry R132H, stated change not applied): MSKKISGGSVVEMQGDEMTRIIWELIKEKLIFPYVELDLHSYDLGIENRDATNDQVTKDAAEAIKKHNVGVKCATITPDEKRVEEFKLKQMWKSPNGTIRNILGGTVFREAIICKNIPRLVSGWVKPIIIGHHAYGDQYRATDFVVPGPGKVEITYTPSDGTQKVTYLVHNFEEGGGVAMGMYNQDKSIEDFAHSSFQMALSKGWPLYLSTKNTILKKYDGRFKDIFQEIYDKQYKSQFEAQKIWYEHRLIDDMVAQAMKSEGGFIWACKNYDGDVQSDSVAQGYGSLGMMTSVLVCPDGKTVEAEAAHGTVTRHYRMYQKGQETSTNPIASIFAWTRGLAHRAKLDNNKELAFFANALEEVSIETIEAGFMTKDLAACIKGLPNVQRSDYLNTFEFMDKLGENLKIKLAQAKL
#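 IDH1-R132H (0.5 ug/mL dispensed) in pH 7.5 Tris buffer was preincubated 30 min with compound, then given a substrate mix of 0.016 mM NADPH and 2 mM alpha-KG for 80 min at room temperature; remaining NADPH was read by diaphorase/resazurin fluorescence.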
# rTrxR1 inhibitor – inhibitors of rat thioredoxin reductase 1; O89049; Potency, µM (highest dose often 114 µM), inactives show top-dose activity change, negative = inhibition, actives largely listed as inhibitors; hit rate 1% among 390,000; AID 588453; recombinant rTrxR1, NADPH fluorescence consumption, selenite substrate; note: nearly all actives have a fitted effect of over 65% in size
#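 Rat TrxR1 (90 nM in the dispensed reagent) was pre-reduced with 400 uM NADPH for 5 min at room temperature, then incubated with compound for 15 min. After 400 uM selenite was added, NADPH fluorescence (Ex 340/Em 450 nm) was followed for 8 min.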
# TrxR1 substrate – substrates of rat thioredoxin reductase 1; O89049; purified TrxR1 substrate turnover, NADPH consumption readout; Potency, µM (titrated, usually from 114 µM), inactives show top-dose activity change, negative = substrate turnover; hit rate 0.01% among 390,000; note: nearly all actives have a fitted effect of over 50% in size
#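 Rat TrxR1, dispensed at 90 nM, was prereduced with 400 uM NADPH (final) for 5 min at ~22 deg C, then incubated with compound 15 min before 400 uM selenite. A first-read NADPH fluorescence drop versus no-compound background flagged substrates.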
# Active calls of the source: *; i = inactive; ? = inconclusive; . = not tested or not shown; ! = not confirmed by another sample; [ ] = remark or other dose. Hits are enriched below; roughly 1.1% of the tested compounds scored in any of these assays. Calls come from the whole dose curve; as a rule, active = well fitted curve in the direction sought with a large enough effect; inconclusive = small, poorly fitted or top-dose-only effect, or another doubt; inactive = no such curve, though single readings can be large; an effect the other way counts as inactive or inconclusive. % is set by controls: 0 for no effect and ±100 for the full control effect; potency is the fitted concentration of half-maximal effect.
SMILES,Eya2 phos inh,RGS4 inh,mIDH1 inhibitor,rTrxR1 inhibitor,TrxR1 substrate
O=C(O)c1cc(-c2ccc(Cl)s2)nc2ccccc12,-1%,-5%,8%,46%,179%[57.1 µM]
O=S(=O)(NC(=S)NC1CCCCC1)c1cccs1,5%,-25%,-1%,?,12%[57.1 µM]
O=C(O)c1ccccc1SC1CC(=O)N(c2ccc3c(c2)OCO3)C1=O (stereo unspecified),20%,-31%,3%,40µM*,8%
COC(=O)c1ccc(NCc2cc(O)ccc2O)cc1O,.,-50%,3%,?,-13%
O=C(Nc1nc(-c2cc3ccccc3o2)cs1)c1ccc(S(=O)(=O)N2CCCC2)cc1,0%,17%[11.4 µM],0%,79µM*,11%
CCOC(=O)C1=C(N)OC(C)=C(C#N)C1c1ccco1 (stereo unspecified),-17%,-1%,3%,-21%,1%
CC(=O)NC1C(=O)N(CCN2CCOCC2)c2ccc(Br)cc21 (stereo unspecified),25%,9%,?,4%,5%[0.0914 µM]
CCc1ccc(S(=O)(=O)c2cn(CC(=O)Nc3ccc(F)c(Cl)c3)c3ccccc3c2=O)cc1,.,-10%,-11%,4%,-6%
CCCCS(=O)(=O)c1oc(-c2cccs2)nc1S(=O)(=O)c1ccc(F)cc1,.,-50%,16%,0.71µM*,12%
CC(C)[C@H](NC(=O)c1ccccc1)C(=O)O,6%,-18%,-11%,13%[57.1 µM],-3%[57.1 µM]
Cc1nc([N+](=O)[O-])c(Br)n1Cc1ccccc1,13%,-12%,-1%,16µM*,0%
CC1(C)CC(=O)C(C(C#Cc2ccccc2)C2=C(O)CC(C)(C)CC2=O)=C(O)C1,-6%,?,2%,10µM*,-1%[57.1 µM]
CC(C)(C)C1C/C(=C/c2ccccn2)C(=O)/C(=C/c2ccccn2)C1 (stereo unspecified),-15%,-14%[11.4 µM],-4%,35µM*,0%
CC1CCN(C(=O)c2ccc3ccccc3c2)CC1,13%,2%,10%,37%,7%
COc1ccc(C(=O)Oc2cc(-c3ccc4c(c3)OCO4)cc(=O)c3c(C)oc(C)c23)cc1,.,-36%,-7%,?,3%
COc1ccc(C(=O)OCc2ccccc2F)cc1S(=O)(=O)N1CCCC1,-13%,-7%,-5%,-10%,-18%
CCc1cccc(NC(=O)CSc2ncc3c(n2)-c2ccccc2N(CC)S3(=O)=O)c1,.,26%,15%,-5%[57.1 µM],-1%[57.1 µM]
Cc1ccc(NCc2ccc(O)c3ncccc23)cc1,-1%,-10%,-1%,0.5µM*,3%
CCCCCCCCCC[n+]1cccc(Br)c1,.,.,.,30%,162%
Cc1cccc(-c2ocnc2C(=O)N2CCN(C(=O)c3cccs3)CC2)c1,-1%,-9%,1%,29%,3%
COC(=O)CSc1nc2c(c(-c3ccco3)c1C#N)CCCC2,5%,?,3%,16µM*,2%
Cc1ccc(NC=C(S(=O)(=O)c2ccccc2)S(=O)(=O)c2ccccc2)cc1,-5%,-16%,0%,?,-10%
COc1ccc(CNC(=O)c2nc(S(=O)(=O)Cc3ccccc3)ncc2Cl)cc1,3%,-50%,?,3.2µM*!,-4%
Cc1csc(NC(=O)C(F)(F)F)n1,6%,5%,2%,34%,-8%
CN(C)c1oc(-c2ccc(Cl)cc2)nc1S(=O)(=O)c1ccccc1,6%,-7%,1%,35µM*,1%
SMILES,Eya2 phos inh,RGS4 inh,mIDH1 inhibitor,rTrxR1 inhibitor,TrxR1 substrate
CC1(C)CC(=O)C2=C(C1)OC(N)=C(C#N)[C@@H]2c1ccccc1[N+](=O)[O-],3%,-39%,-9%,20µM*,12%
CCn1c(=O)c2cc(C(=O)Nc3cc(F)ccc3F)sc2c2ccccc21,.,-13%,14%,3%,6%
O=[N+]([O-])c1cccc(/C=N/n2cnnc2)c1,-5%,5%,-5%,-10%,-9%
COC1=CC(=O)c2c(ccc3ncnc(N)c23)C1=O,.,-45%,22%,?,79µM*
Cc1cc2c(=O)n(C)c(SCC(=O)Nc3cccc(O)c3)nc2s1,-20%,9%,-7%,11%,1%
Cc1cc(S(=O)(=O)N2CCCC2)ccc1OCC(=O)NCc1ccco1,-6%,-7%,-1%,10µM*,10%
COC(=O)c1cccc(Cn2c(Cl)c(/C=N/Nc3ccccc3C)sc2=O)c1,1%,?,1%,22µM*,-13%
CC(=O)NC(Cc1ccc(F)c(F)c1)C(=O)NC1CCN(c2c(Cc3ccccc3)c(C)nc3ncnn23)CC1 (stereo unspecified),2%,4%,-3%,14%,6%
CCCCCOc1ccc(CSc2n[nH]c(C)n2)cc1,1%,?,-4%,18%[57.1 µM],0%[57.1 µM]
Cc1cccc(NC(=O)CSc2nnc(-c3ccco3)c(-c3ccco3)n2)c1,-1%,?,0%,8.9µM*,-5%
CN(Cc1nc(C(c2ccccc2)c2ccccc2)no1)CC1COCCO1 (stereo unspecified),3%,-8%,5%,33%[57.1 µM],-10%[57.1 µM]
Nc1nc(SCc2ccccc2)c2[nH]cnc2n1,4%,-11%,-12%,4%,-4%
Cc1cc(S(=O)(=O)Nc2ccccc2C)ccc1F,-12%,6%[11.4 µM],2%,-2%,12%[57.1 µM]
O=C(NC(=S)NNS(=O)(=O)c1ccc(Cl)cc1)c1cccnc1,2%,-17%,3%,18µM*,9%
COc1ccc(S(=O)(=O)N2CCCN(CCC(=O)Nc3cccc(C(F)(F)F)c3)CC2)cc1,-12%,-33%,2%,-8%,-7%
CCOC(=O)c1ccc(NC2SC(=O)N(Cc3cccc(C(=O)O)c3)C2=O)cc1 (stereo unspecified),.,-38%,-20%,79µM*,-5%
C=C1C(=O)O[C@@H]2[C@H]3O[C@]3(C)CC/C=C(\C)CC[C@@H]12,.,?,12%,56µM*,1%
O=C(Nc1cc(Cl)ccc1Oc1ccccc1)c1ccc(F)cc1,1%,-8%,4%,-1%,-4%
Cc1cc(N)ccc1N1CCCC1,-1%,?,20%,13µM*,-2%
COC(=O)c1sccc1NC(=O)Nc1cc(C)ccc1C,-2%,9%,-2%,21%,4%
